ugtP null kill – growth inhibition of S. aureus ugtP deletion strain; 330,000 tested, 0.54% active; S. aureus RN4220 ugtP deletion, OD600 growth, 16 h; growth inhibition, % (no concentration beside the values); AID 1259309; in the data active = growth inhibition above about 68%;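 also: plate controls were untreated wells for no effect and antibiotic for full effect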
Vc quorum ag – inducers of Vibrio cholerae quorum light production without autoinducers | 350,000 tested, 0.16% active | V. cholerae BH1578 lux reporter, luminescence, 6 h | AID 588436 | activation, % at 18.7 µM; in the data active = activation mostly above about 9.7%, no sharp cut-off
TcdB GH inh – blocks C. difficile toxin B glycohydrolase activity | inhibition, % at 9.99 µM | TcdB glycohydrolase enzymatic assay, plate reader | AID 652162 | 350,000 tested, 0.24% active; in the data active = inhibition above about 10%
RN4220 kill – S. aureus RN4220 growth inhibition; OD600, 16 h; inhibition, % (concentration not given with the values); 330,000 tested, 0.33% active; in the data active = inhibition above about 85%;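 also: plate controls were untreated cells for no effect and reference antibiotic for full effect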
Active calls of the source: *; i = inactive; x = no result given. Sampled rows, rich in hits. Any-hit rate of the full collection: about 0.67%.

SMILES	ugtP null kill	Vc quorum ag	TcdB GH inh	RN4220 kill
C=CCn1c(SCc2csc(-c3ccc(C)cc3)n2)nnc1-c1ccccc1OC	90*	i	x	-7
CCC(NC(=O)c1c(C)c(-c2ccccc2)nc2ccccc12)c1ccccc1 (stereo not given)	-16	x	x	3
COc1ccc(C(=O)CC(=O)C(=O)Nc2ccc(C)c(Cl)c2)cc1	97*	-1	1	78
COc1ccc(CN2CC(=O)N3C4c5ccccc5OCC4C(c4ccccc4)[C@]3(C)C2=O)cc1 (stereo not given in full)	11	x	x	5
CCOc1ccc(C=NNC(=O)CN2CCSCC2)cc1	5	x	x	2
CCN1CC2C3C(=O)N(C)C(=O)C3[C@](C)(C1=O)N2C(=O)c1ccc(C(C)(C)C)cc1 (stereo not given in full)	7	x	x	8
CCOC(=S)SCC(=O)Nc1nc(-c2ccc(Br)cc2)cs1	99*	0	1	-13
COc1cc(CCC(=O)OCC(N)=O)cc(OC)c1OC	-69	-2	0	14
COc1ccc(NC(c2ccccc2)P(=O)(Oc2ccccc2)Oc2ccccc2)cc1 (stereo not given)	2	-6	-1	9
O=C(Nc1ccc(Cl)cc1)/C(=C/c1cccc(O)c1)c1nc2ccccc2s1	89*	0	2	69
COc1ccc(S(=O)(=O)N2CCC[C@H]2C(=O)N2CCC[C@H]2C(=O)NCc2ccncc2)cc1C	x	x	10*	x
Cc1ccc(CS/C(Nc2ccccc2C)=C(\C#N)C(N)=O)c(C)c1	95*	i	0	2
COc1cc(/C=C2/SC(=S)N(Cc3ccccc3)C2=O)ccc1O	9	i	-3	11
CC(C)(C)C(=O)CSc1ncnc2c1cnn2Cc1ccccc1	15	-2	-1	1
ON=Cc1cc(Br)ccc1OCc1ccccc1F	87*	x	x	6
O=C1/C(=C\c2cccc(O)c2O)SC(=S)N1Cc1ccccc1	x	i	1	x
O=C(C[C@H]1C[C@H]2c3cc(NC(=O)c4ccc5c(c4)OCO5)ccc3O[C@H]2[C@H](CO)O1)NCc1cccc(F)c1	x	x	14*	x
CC1CCC/C(=C\c2ccc(O)cc2)C1=O (stereo not given)	17	i	37*	10
CCn1cc(C(=O)O)c(=O)c2cc(F)c(N3CCN(C(=S)NC(=O)c4cccc(F)c4)CC3)cc21	9	-1	0	12
COC(=O)C1N2C(=O)C(NC(=O)COc3ccccc3)C2SC1(C)C (stereo not given)	101*	x	x	101*
Cc1cccc(NC(=S)NC(=O)C=Cc2ccccc2)n1	-4	x	x	2
Cc1cccc(OCCSc2nncn2C)c1	6	i	1	9
COc1ccc(-c2sc3ccccc3c2-c2ccc(OCCN(C)C)cc2)cc1	100*	i	4	101*
COc1cc(C=NNC(=O)c2cc(-c3cccn3C)n[nH]2)cc(OC)c1OC	90*	x	x	51
O=C(Nc1ccc([N+](=O)[O-])cc1Cl)c1cc(Cl)ccc1O	100*	0	4	101*
SMILES	ugtP null kill	Vc quorum ag	TcdB GH inh	RN4220 kill
c1ccc(-c2nc3nonc3nc2-c2ccccc2)cc1	98*	2	x	97*
Cc1ccsc1C=NNC(=O)Cn1nc(C)c([N+](=O)[O-])c1C	-1	x	x	0
CN1C(=CC=NNC(=O)c2ccccc2Br)C(C)(C)c2ccccc21	88*	x	x	-2
FC(F)Sc1ccc(NC(=S)NC(c2ccccc2)c2ccccc2)cc1	100*	0	-1	99*
CC(C)=CCc1c(-c2ccc(O)cc2O)oc2c3c(cc(O)c2c1=O)OC(C)(C)C=C3	99*	x	x	97*
O=C(NN=Cc1ccc(-c2cccc(C(F)(F)F)c2)o1)c1ccccc1Br	90*	x	x	11
C=CCNC(=O)C(=Cc1ccccc1OCC)NC(=O)c1ccccc1	0	x	x	1
COc1ccccc1/C=C1\SC(=S)N(NS(=O)(=O)c2ccccc2)C1=O	70	-1	0	88*
O=C(C1=CC(c2coc3ccccc3c2=O)CC(OCc2ccc(CO)cc2)O1)N1CCN(Cc2ccccc2)CC1 (stereo not given)	2	x	x	8
COc1ccc(-c2ccc3c(c2)[C@@H]2[C@@H](CCN2C(=O)CN2CCOCC2)[C@H](CO)N3)cc1	x	x	12*	x
CCCCC(CNC)NCC(Cc1ccc(O)cc1)NCCc1ccc(OCC)cc1 (stereo not given)	-8	x	x	-3
COc1cc(/C=C(/NC(=O)c2ccccc2)C(=O)Nc2ccc(O)cc2)c([N+](=O)[O-])cc1OC	5	-1	13*	-1
O=C1C(=Cc2ccco2)N=C(N2CCCCC2)N1c1ccccc1	5	x	x	5
CCOc1cc(C=NO)cc(Br)c1OCc1ccc(Cl)cc1	91*	x	x	-8
Cc1ccc(CNC(=O)CSc2nc3ccsc3c(=O)n2NC(=O)c2ccccc2)cc1	-5	-6	x	-3

Compound activity as filed in PubChem BioAssay.
